ERK EGF block: inhibitors of EGF-stimulated ERK signaling pathway; HEK293-V1b, EGF-stimulated phospho-ERK AlphaScreen; Potency, µM (titrated, usually from 11.5 µM), without a hit: at the highest dose activity change, negative = inhibition, actives largely listed as inhibitors; AID 1454; actives 0.41% (n = 130,000);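 further: potency means the concentration at half of the fitted maximal effect; plate controls were stimulated vehicle wells for no effect and unstimulated vehicle basal for full effect; nearly all actives have a fitted effect of over 55% in size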
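Stably V1b-transfected HEK293 cells; 30 min compound, then EGF 25 nM final for 5 min at 37C; 10 min lysis; phospho-ERK by AlphaScreen after 5 hr beads at room temperature.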
pERK EGF inh: reduces EGF-stimulated ERK phosphorylation in HEK293 cells; AID 1725; HEK293 EGF-stimulated ERK phosphorylation, AlphaScreen; actives 60% (n = 60); shares compounds with ERK EGF block; Potency, µM (highest dose often 57.5 µM), for inactives: top-dose activity change, negative = inhibition, actives largely listed as inhibitors
c-Raf inh: ERK pathway inhibitors follow-up: human c-Raf kinase inhibition | shares compounds with ERK EGF block | c-Raf kinase inhibition, homogeneous biochemical assay | activity change, negative = inhibition, % at 76.9 µM | 70 tested, under 10 active | AID 1728
Target sequence (P04049 whole entry, looked up): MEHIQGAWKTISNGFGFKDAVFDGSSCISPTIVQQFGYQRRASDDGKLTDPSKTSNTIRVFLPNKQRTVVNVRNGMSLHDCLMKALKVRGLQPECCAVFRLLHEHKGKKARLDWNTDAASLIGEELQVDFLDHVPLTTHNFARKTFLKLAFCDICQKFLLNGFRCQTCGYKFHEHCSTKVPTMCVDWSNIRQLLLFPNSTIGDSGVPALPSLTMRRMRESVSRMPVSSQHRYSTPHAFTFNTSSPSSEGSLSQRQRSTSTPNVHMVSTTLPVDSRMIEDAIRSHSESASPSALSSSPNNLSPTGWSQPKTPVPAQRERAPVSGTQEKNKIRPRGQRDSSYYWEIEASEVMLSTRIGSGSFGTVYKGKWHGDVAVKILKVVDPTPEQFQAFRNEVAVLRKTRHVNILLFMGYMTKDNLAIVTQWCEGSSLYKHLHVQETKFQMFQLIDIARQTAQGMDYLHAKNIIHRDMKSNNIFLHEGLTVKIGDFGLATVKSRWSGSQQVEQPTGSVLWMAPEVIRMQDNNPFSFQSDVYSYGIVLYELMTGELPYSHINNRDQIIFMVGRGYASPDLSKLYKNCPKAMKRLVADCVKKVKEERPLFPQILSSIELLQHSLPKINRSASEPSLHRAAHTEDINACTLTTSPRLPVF
MEK inh: MEK1 (human) kinase inhibition; AID 1732; shares compounds with ERK EGF block; 70 tested, under 10 active; Potency, µM (titrated, usually from 76.9 µM), inactives show top-dose activity change, negative = inhibition, hits mostly inhibitors; homogeneous MEK kinase activity assay, ERK pathway
The depositor's hits bear a star; ? = inconclusive; nt = not tested or not shown; [ ] = another dose, or the depositor's remark. This is one part of a sample in which hits are shown more often than they occur. The call rests on the fitted dose curve; in most records, active means well fitted curve in the direction sought with a large enough effect; inconclusive means small, poorly fitted or top-dose-only effect, or another doubt; inactive means no such curve, though single readings can be large; an effect the other way counts as inactive or inconclusive.

SMILES | ERK EGF block | others
CC(=O)c1ccccc1OC(=O)CCN1C(=O)c2ccccc2C1=O | 2%
C=C1C2CC[C@]3(CCC4[C@@]5(C)CCC[C@@]4(CN(CCO)C5)[C@@H]3C2)[C@@H]1O (some centres undefined) | -12%
CN(Cc1ccco1)c1ncnc2ccc(-c3ccc4c(c3)OCO4)cc12 | 23%
O=[N+]([O-])c1ccc(CSc2ncnc3c2ncn3[C@@H]2O[C@H](CO)[C@H](O)[C@H]2O)cc1 | 20%
COc1cccc([C@@H]2Oc3ccc(OC)cc3C(=O)[C@H]2OC(=O)NC2CCCC2)c1 | 9%
CC1(C)Cc2c(c(N3CCOCC3)nc3sc(-c4ccc(C(=O)O)o4)c(N)c23)CO1 | 5%
COC/C=C/C1=CC2=CC(=O)C(C)(OC(=O)c3ccc(Cl)nc3)C(=O)C2=CO1 (centres undefined) | -12%
CC(C)CC1=NN2C(=N)/C(=C\c3coc4ccccc4c3=O)C(=O)N=C2S1 | 7%
CC/C=C\C[C@H](O)/C=C/C=C\C/C=C\C/C=C\CCCC(=O)O | -12%
CC1=CC(=Nc2c(C)n(C)n(-c3ccccc3)c2=O)C=C(C)C1=O | 1%
CC(C)=CCC/C(C)=C/CC/C(C)=C/CSCC(=O)O | 15%
CCN1CCN(C(=O)NC(C(=O)NC2C(=O)N3C(C(=O)O)=C(CSc4nnnn4C)CSC23)c2ccc(O)cc2)C(=O)C1=O (centres undefined) | 17%
COc1ccc2c(c1)C(=O)[C@H](OC(=O)NS(=O)(=O)c1ccc(C)cc1)[C@@H](c1ccc(OC)c(Br)c1)O2 | 1%
Clc1ccccc1-c1ncc2ccccn12 | -1%
CC(C)(C)OC(=O)NCc1ccc(NC(=O)c2nc[nH]c2C(=O)N[C@@H](Cc2ccccc2)C(=O)OC(C)(C)C)cc1 | -29%[57.5 µM]
O=C(NCc1ccc(Cl)cc1)c1ccc(CSc2nc3ccncc3[nH]2)cc1 | 19%[57.5 µM]
CC1C/C(=N/Nc2nc3ccccc3[nH]2)CC(C)(C)C1 (centres undefined) | -2%
CC/C=C\C/C=C\C/C=C\C/C=C\C/C=C\C/C=C\CCC(N)=O | -14%
COC(=O)[C@@H]1C[C@@]2(O)[C@@H](O)[C@@H](O)[C@@H](O)C[C@H]2N1Cc1ccc(C(C)(C)C)cc1 | -8%
Cc1nn(C)cc1CN1CCCC(C(=O)c2ccc(-c3ccccc3)cc2)C1 (centres undefined) | -12%
CC(C)C[C@@H](CC(=O)N[C@@H](CCCN)CC(=O)N[C@@H]1CCNC[C@H]1C(=O)N[C@H](CC(=O)N[C@@H](CCC(=O)O)CC(=O)O)CC(C)C)NC(=O)[C@@H]1CNCC[C@H]1N | 0%
C[C@@H]1C=C[C@](Cc2ccccc2)(C(=O)NCCCNc2ncc(C(F)(F)F)cc2Cl)N1C(=O)c1ccccc1 | -4%
CCNC(=S)Nc1cccc(S(=O)(=O)Nc2ccccc2OC)c1 | 2%[57.5 µM]
COc1cc(C(=O)NNc2nc3cc4c(cc3s2)OCO4)cc(OC)c1OC | 6%
Cc1cnc(CNc2ncncc2-c2ccccc2C(F)(F)F)cn1 | 13%
SMILES | ERK EGF block | others
CC(C)C[C@@H](CC(=O)N[C@@H](CCC(=O)O)CC(=O)O)NC(=O)[C@@H]1CCCC[C@H]1NC(=O)C[C@@H](NC(=O)C[C@H](Cc1c[nH]c2ccccc12)NC(=O)[C@@H]1CNCC[C@H]1N)C(C)C | -10%
COc1cc2ncnc(NCc3cccc(Cl)c3)c2cc1OC | 0.45µM* | pERK EGF inh=1.8µM*;c-Raf inh=?;MEK inh=1%
COc1ccc(-c2nc3cnc(OC)nc3n(Cc3cccc(OC)c3)c2=O)cc1 | -1%
Cc1nc(Nc2cccc(O)c2)c2c3c(sc2n1)CCC3 | -1%[57.5 µM]
Cc1noc(C)c1-c1ccc2ncnc(NCc3ccccc3)c2c1 | 24%
O=[N+]([O-])c1cccc(C(=S)N2CCN(c3ccccc3)CC2)c1 | 6%
CCCC[C@@H]1C[C@H]1[C@@H](NP(=O)(c1ccccc1)c1ccccc1)c1ccccc1OC | 8%
Cc1sc(N/N=C/c2ccco2)nc1-c1ccccc1 | -10%
O=C1N[C@H](Cc2ccccc2)C(=O)N1Cc1cccc2ccccc12 | -11%
COC(=O)COc1ccc2c(=O)c(-c3ccccc3)coc2c1 | 12%[57.5 µM]
N#CC(=C(\N)Sc1ccccc1N)/C(C#N)=C(/N)Sc1ccccc1N | 1.4µM* | c-Raf inh=-14
CC(=O)c1cnc(Nc2ccc(C)cc2)s1 | -5%
COc1cccc(/C=N/Nc2ncnc3scc(-c4ccccc4)c23)c1O | 5%
Cc1ccc2nc(=O)c(NNc3ccccc3)cnc2c1 | 14µM* | c-Raf inh=-16;MEK inh=4%
CCCCC[C@H](O)/C=C/C=C\C/C=C\C/C=C\CCCC(=O)O | -11%
CC1(C)C=Cc2c(cc3occ(-c4ccc5c(c4)OCO5)c(=O)c3c2O)O1 | 12%
COc1ccc(CCNCC(O)COc2cccc(Br)c2)cc1 (centres undefined) | -2%[57.5 µM]
COc1cccc2c1C(=O)c1c(O)c3c(c(O)c1C2=O)C[C@@](O)(C(=O)CO)C[C@@H]3O[C@H]1C[C@H](N)[C@H](O)[C@H](C)O1 | 28µM*
O=S(=O)(Nc1ncnc2sc3c(c12)CCC3)c1cc(F)ccc1F | -12%[57.5 µM]
N#C/C(=C(/N)Sc1ccc(N)cc1)c1ccccc1C(F)(F)F | 0.89µM* | c-Raf inh=12;MEK inh=-16%
O=C1C(NS(=O)(=O)c2ccc(Cl)cc2)=C(N2CCCCC2)C(=O)c2ccccc21 | 14µM*
O=C(Nc1ccc(OC(F)(F)F)cc1)c1ccc(-n2cncn2)nc1 | -10%
Cc1cc(/C=C2\SC(=S)N(C)C2=O)c(C)n1-c1cccc(O)c1 | 28µM*
COc1ccc(C(=O)N(O)c2ccccc2)cc1 | -7%
CCCCCCCC/C=C\CCCCCCCC(=O)N[C@@H](CO)Cc1ccc(O)cc1 | 4%
SMILES | ERK EGF block | others
CN(C)Cc1ccccc1-c1ccc2ncnc(N3CCOCC3)c2c1 | 26%
Cc1nc2ccccc2nc(=O)c1NNc1ccccc1 | nt | pERK EGF inh=14µM*;c-Raf inh=-6;MEK inh=-2%
Cn1cccc1C(=O)N1CCC2(CCCN(c3ccccc3)C2)CC1 | 8%
CCN1C(c2ccccc2)=C(c2ccccc2)S/C1=C/C=C1\SC(=S)N(C)C1=O | 3.2µM*
COc1cc(OC)cc(C(=O)NNc2nc3cc4c(cc3s2)OCO4)c1 | 0%
CC1=NN(c2ccccc2)C(=O)/C1=C\C=C1/N(C)c2ccccc2C1(C)C | 13µM*
CCCCC1=CC2=C(OC(C)=O)C(=O)C(C)(OC(=O)c3ccc(Cl)nc3)C(=O)C2=CO1 (centres undefined) | -3%
COc1ccc(N2C(=O)/C(=C3/C=CC=CN3C)SC2=S)cc1 | -2%
COc1ccccc1-c1cc(=O)c2cc(O)ccc2o1 | -10%
COc1ccc(Oc2ncc3ncc(=O)n(C[C@H]4CCCO4)c3n2)cc1 | -4%
O=C(c1cnccn1)N1CCC2(CC1)CCN(c1ncccn1)CC2 | 9%
